# From the supplement of paper PMC12636033
# ± gives the standard deviation of the averaged measurements. In all, about 33,000 sequences were measured (“E-score (rank enrichment, -0.5 to 0.5)”: median about -0.0028, highest 2% from about 0.23 on). For the sample, the highest values were picked, then their nearest neighbours and some sequences at random.
# Tested on: 2Sb-muMax20 (muMax20 with two 1,3-bis(methyl)benzene Cys staples, A13C/A17C and Q88C/A92C, C-terminal Lys)
# Experiment: PBM 8-mer E-score (E-score (rank enrichment, -0.5 to 0.5)); higher = stronger preferential binding
# Method: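 Protein binding microarray (universal PBM chip covering all 10-mers in fixed probe flanks) with chemically synthesized human Max(13-93) bHLH-LZ analogs (not full-length Max) bearing noncanonical residues (hArg, Tha, Aib, Nle at 65) and aromatic Cys staples. Read-out per 8-mer (and its reverse complement): E-score (rank-based enrichment, -0.5 to 0.5) and Z-score of median probe intensity.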
row,Sequence,PBM 8-mer E-score
1,AGACGTGC,-0.124 ± 0.021
2,ACTAAAGT,0.0154 ± 0.055
3,ACTCCCCC,-0.192 ± 0.053
4,TATATCCA,0.157 ± 0.048
5,ACCTAGGA,0.0803 ± 0.054
6,TCCCACCA,-0.0255 ± 0.1
7,CCAATCTA,0.094 ± 0.0061
8,AAACGACC,0.115 ± 0.032
9,ATTAATGC,0.147 ± 0.069
10,AAAGCCAG,-0.092 ± 0.033
11,AATACGGA,0.0895 ± 0.071
12,GCCACTTA,-0.042 ± 0.068
13,ACGAAGGC,-0.148 ± 0.011
14,CACGTGGG,0.438 ± 0.0088
15,CCTCATTA,0.251 ± 0.052
16,ATATGGGC,0.192 ± 0.062
17,AAGTTCGG,-0.224 ± 0.029
18,ATCAATCG,0.16 ± 0.067
19,CAGAGCAG,-0.155 ± 0.026
20,TAACGTGA,-0.0146 ± 0.035
21,ACCCAAGC,-0.0166 ± 0.044
22,CCGCCTCG,-0.04 ± 0.07

row,Sequence,PBM 8-mer E-score
1,CCCATAAC,0.128 ± 0.0013
2,GGAGAGTA,-0.0215 ± 0.08
3,TATCATAA,0.181 ± 0.012
4,CAATAGAC,0.109 ± 0.022
5,CCCACTTA,0.2675 ± 0.00044
6,AATTGCTG,0.0578 ± 0.078
7,GAACTAGA,0.067 ± 0.017
8,ATAAGAAC,0.239 ± 0.022
9,GATGATCC,-0.0779 ± 0.039
10,GTGCGAAC,-0.083 ± 0.0049
11,CGAAACAA,0.0409 ± 0.023
12,AACCCCAA,0.331 ± 0.019
13,ACATGTTG,0.289 ± 0.023
14,AAGTACGC,0.0498 ± 0.026
15,CTCTAATA,0.0986 ± 0.022
16,GCTGCACA,-0.179 ± 0.029
17,GATACTCC,-0.0231 ± 0.06
18,GCCCGCCA,0.0111 ± 0.022
19,CATGATTC,0.0849 ± 0.046
20,GTTGGGTA,0.1494 ± 0.00044
21,GCCTAACA,0.0954 ± 0.1
22,ATTAGTTG,0.205 ± 0.022

row,Sequence,PBM 8-mer E-score
1,GAAATGGC,0.0246 ± 0.0079
2,ATAACCTG,0.113 ± 0.024
3,TGCACTAA,0.102 ± 0.019
4,ACGTGTGG,0.151 ± 0.034
5,AATTCCAG,0.0496 ± 0.043
6,GGGCCGGA,-0.178 ± 0.071
7,ACACGTAT,0.205 ± 0.022
8,AATGCAAC,0.0741 ± 0.045
9,CTGTGCGC,0.0257 ± 0.14
10,CATAAAAG,0.00379 ± 0.14
11,CAGTTTGA,-0.0513 ± 0.03
12,CTCGGCGA,-0.0762 ± 0.055
13,AAGCCCCG,0.0771 ± 0.022
14,CCGCGCGC,0.01 ± 0.0081
15,GCTCATTA,0.155 ± 0.098
16,ATGAACTA,0.27 ± 0.054
17,GGCATTAA,-0.00398 ± 0.043
18,ATTGAAGC,0.00997 ± 0.0075
19,CCGATAGC,-0.195 ± 0.0074
20,AACAAAAT,0.275 ± 0.042
21,ACGCCCCC,-0.18 ± 0.1
22,CAGGTAGG,0.0772 ± 0.037

row,Sequence,PBM 8-mer E-score
1,GCACGTCC,-0.139 ± 0.095
2,ATAACATA,0.2304 ± 0.0015
3,ATTCAGAG,-0.21 ± 0.046
4,ACGCATAA,0.17 ± 0.01
5,ATTACAGG,0.286 ± 0.0044
6,ACTCCCCT,0.266 ± 0.028
7,ATAATTGA,0.258 ± 0.029
8,ACTATTAA,0.176 ± 0.026
9,CGCTGACA,-0.122 ± 0.0063
10,CACTTGAC,-0.0462 ± 0.076
11,AATAACCG,0.0384 ± 0.018
12,ACTCAGAA,0.0145 ± 0.00035
13,CGGCGCCG,-0.0151 ± 0.033
14,GATACGTA,0.081 ± 0.0043
15,GCACCAGA,-0.126 ± 0.045
16,ACGGAGCA,0.0531 ± 0.012
17,CCCGCCCG,0.116 ± 0.12
18,TAGACGAA,-0.053 ± 0.022
19,AACGAGGA,0.239 ± 0.015
20,ATTACCCA,0.2414 ± 0.0019
21,ACTACTAT,0.173 ± 0.036
22,AGGAGGTC,-0.222 ± 0.015

row,Sequence,PBM 8-mer E-score
1,AGGGGTAA,0.202 ± 0.014
2,CATGTTGA,0.257 ± 0.02
3,ATGGGGTA,0.249 ± 0.034
4,AGTTAATC,0.0432 ± 0.046
5,ATTTTGTA,0.271 ± 0.013
6,ATATTATG,0.277 ± 0.026
7,CTCAATTA,0.0698 ± 0.043
8,CTTCTCTC,-0.021 ± 0.036
9,AGACCGCC,-0.0551 ± 0.0086
10,CACGCGTC,0.2 ± 0.0088
11,AGGCATAG,0.017 ± 0.038
12,ATAACGTG,0.277 ± 0.022
13,CACATTCC,-0.108 ± 0.075
14,CACACCAC,0.0993 ± 0.072
15,GTAGCTAC,0.0481 ± 0.06
16,CATGTTCG,0.00518 ± 0.06
17,GGTCCCGA,-0.305 ± 0.042
18,GCTATATA,0.173 ± 0.019
19,TCCCTGCA,0.0481 ± 0.0088
20,CCCCACAA,0.264 ± 0.0045
21,GACAGGGA,-0.156 ± 0.072
